Experimental findings from PubChem BioAssay (NCI) are described below.

This is part of a sample that, as a whole, favours compounds with a hit. Of some 83,000 tested, about 20% had one in any assay.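 Results are percent growth after 48 hours of single-concentration exposure. 100 means growth as in untreated cells, lower positive values show inhibition; negative values down to -100 show cell death.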 A number with no mark means an inactive call. Active and inactive are the calls of the source. Rule for the calls: active = growth percent below 10; inactive = the rest.

Assay in all cases: NCI-60 one-dose screen, 48 h (100 = growth as untreated, 0 = no growth, -100 = all killed)
Common to all, as to details: 10 µM unless noted

The subject of assay [1] is RPMI-8226 leukemia.
In assay [2] the test system is OVCAR-8 ovarian.
The subject of assay [3] is OVCAR-5 ovarian.
Assay [4] deals with OVCAR-4 ovarian.
The subject of assay [5] is SK-OV-3 ovarian.
In assay [6] the test system is IGROV1 ovarian.
In assay [7] the test system is OVCAR-3 ovarian.
Assay [8] deals with HS 578T breast.
The test system of assay [9] is NCI/ADR-RES ovarian.
The test system of assay [10] is T-47D breast.
For assay [11], the system named is BT-549 breast.
The test system of assay [12] is MDA-MB-435 melanoma.
Assay [13] deals with SW-620 colon.
The test system of assay [14] is MCF7 breast.
Assay [15] concerns HCT-116 colon.
Assay [16] concerns HCC-2998 colon.
The test system of assay [17] is KM12 colon.

As for `Oc1ccc(Cc2ccc(O)c(C3CC(c4ccc(Cl)cc4)=NN3)c2)cc1C1CC(c2ccc(Cl)cc2)=NN1` (stereo not drawn), the growth in assay [1] is 17.4%; in assay [2], 15.8%; in [3], 37.8%; in assay [4] it was 43.5%; in assay [5], 50.5%; in assay [6], 18.5%. Besides, the growth in assay [7] is 10% (active); in assay [8] it was 13.8%; in [9], 4.68% (active); in assay [10], 38.3%; in [11], 36.2%; in [12] it was 3.35% (active). Moreover, the growth was 13.6% in [13]; 17.5% in [14]; 1.4% (active) in [15]; 11.3% in assay [16]; 12% in [17].
Take `COc1ccc(Nc2nccc(N3CCN(c4c5ccc(Cl)cc5nc5ccc(OC)cc45)CC3)n2)cc1`: the growth was 29.5% in [1]; 73.2% in assay [2]; 97.1% in [3]; 46.6% in [4]; 107% in assay [5]; 75.7% in assay [6]. The growth in assay [7] is 67.5%; in [8] it was 80.3%; in assay [9] it was 75.9%; in assay [10], 48.7%; in assay [11], 90.5%; in [12], 55.8%. Moreover, the growth was 60.1% in assay [13]; 37.6% in assay [14]; 24% in assay [15]; 93.9% in [16]; 73.9% in assay [17].
For the compound `O=c1[nH]c(Cl)nc2c1cnn2-c1ccccc1`, the growth in assay [1] is 51.7%; in [2], 106%; in assay [3] it was 97.2%; in [4], 82.6%; in [5], 110%; in assay [6], 108%. Further, the growth in assay [7] is 93.4%; in [8], 93.4%; in assay [9], 96.3%; in assay [10], 98.4%; in assay [11], 52.9%; in assay [12], 52.4%. Besides, the growth in [13] was 50.6%; in assay [14], 84.3%; in assay [15] it was 31%; in [16], 91.2%; in assay [17], 18.6%.
For the compound `CC(=O)c1nc2ccccc2n1CCn1cc(CC(N)C(=O)O)c2ccccc21` (stereo not drawn), the growth is 90% in assay [1]; 99% in assay [2]; 96.9% in assay [3]; 98.8% in [4]; 108% in [5]; 99.1% in assay [6]. Besides, the growth in assay [7] was 108%; in [8] it was 109%; in [9], 97.5%; in [10], 106%; in [11], 105%; in assay [12] it was 101%. Moreover, the growth in assay [13] was 114%; in assay [14], 75.3%; in assay [15], 106%; in [16], 102%; in assay [17], 104%.
With `CC(C)[C@H]1CC[C@H]2[C@@H](CC[C@H]3[C@](C)(CN)CCC[C@]23C)C1`, the growth in assay [1] was 21.6%; in assay [2] it was 97.9%; in [3] it was 74.7%; in assay [4], 67.6%; in [5] it was 111%; in assay [6], 92.6%. For the same compound, the growth is 22.7% in assay [7]; 94.6% in assay [8]; 89.5% in assay [9]; 64% in [10]; 99.4% in assay [11]; 1.77% (active) in assay [12]. Also, the growth in [13] was -12.2% (active); in [14], -55.8% (active); in assay [15] it was 5.32% (active); in [16], 29.3%; in [17], 36.7%.
In the case of `COc1cc(Oc2cc(-c3cccnc3)ccc2NC(=O)Nc2ccc(F)cc2F)cc(OC)c1OC`, the growth in assay [1] was 93.6%; in [2], 92.8%; in [3], 117%; in assay [4], 113%; in assay [5], 89.1%; in assay [6] it was 116%. The growth was 102% in [7]; 99.9% in assay [8]; 95.2% in assay [9]; 71.5% in assay [10]; 103% in assay [11]; 109% in assay [12]. Also, the growth in [13] was 104%; in assay [14], 94.2%; in assay [15], 97.8%; in assay [16], 106%; in [17], 108%.
Turning to `O=C1NCN(c2ccccc2)C12CCN(CCCC(c1ccc(F)cc1)c1ccc(F)cc1)CC2`, the growth is 102% in assay [1]; 66.1% in assay [2]; 83.2% in assay [3]; 48.5% in [4]; 73.4% in assay [5]; 47.7% in assay [6]. The growth in assay [7] was 66.8%; in assay [8], 69.3%; in assay [9], 69.9%; in assay [10], 94.2%; in assay [11], 61.6%; in assay [12], 47.7%. The growth was 77% in [13]; 37.8% in assay [14]; 30.1% in [15]; 15.9% in [16]; 76.3% in assay [17].
`CCC1=C(c2ccc(OC)cc2)C(C)(C)Oc2c1ccc(O)c2CN1CCCC1`: the growth in assay [1] is 0.544% (active); in [2] it was 58%; in assay [3], 68.3%; in [4], 60%; in assay [5], 73.9%; in assay [6] it was 51.4%. Further, the growth is 54.7% in assay [7]; 59.3% in [8]; 39.1% in assay [9]; -41.2% (active) in [10]; 40.9% in assay [11]; 2.88% (active) in [12]. Besides, the growth was 3.45% (active) in [13]; -73.1% (active) in [14]; -21.4% (active) in assay [15]; -89.7% (active) in assay [16]; -9.53% (active) in assay [17].
With `CC[N+](CC)(CCOCCOCC[N+](CC)(CC)Cc1ccc([N+](=O)[O-])cc1)Cc1ccc([N+](=O)[O-])cc1`, the growth in assay [1] was 96.6%; in [2], 103%; in assay [3], 98.8%; in [4], 106%; in assay [5], 112%; in assay [6], 125%. Also, the growth in assay [7] was 116%; in assay [8], 133%; in assay [9], 98.9%; in assay [10], 95.3%; in assay [11], 107%; in assay [12] it was 104%. Further, the growth in assay [13] is 101%; in assay [14], 104%; in assay [15] it was 97.8%; in [16], 98.1%; in assay [17] it was 101%.
